Screening results: PubChem, National Center for Advancing Translational Sciences (NCATS)
Shown are actives, neighbours in structure and some others; about 4.6% of the full set was active somewhere.
Vaccinia Venus: qHTS for Stage-Specific Inhibitors of Vaccinia Orthopoxvirus: Venus Reporter Primary qHTS; 330,000 compounds, 0.46% hits; Potency, µM (titrated, usually from 36.5 µM), for the others: at the highest dose activity change, negative = inhibition, actives largely listed as inhibitors; Vaccinia virus Venus reporter expression, fluorescence; calls by dose curve; tested in A549 cells; also: nearly all actives have a fitted effect of over 30% in size
Marburg entry inh: qHTS for inhibitors of binding or entry into cells for Marburg Virus; Marburg virus pseudotyped entry inhibition, cell reporter; Potency, µM (titrated, usually from 37.8 µM), for the others: at the highest dose activity change, negative = inhibition, most hits filed as inhibitors; 300,000 compounds, 1.8% hits; AID 540276, 2011; calls by dose curve; tested in HEK293 cells
Vaccinia mCherry: qHTS for Stage-Specific Inhibitors of Vaccinia Orthopoxvirus: mCherry Reporter Primary qHTS | Vaccinia virus mCherry reporter infection, fluorescence | Potency, µM (doses to about 36.5 µM), inactives show at the highest dose activity change, negative = inhibition, hits mostly inhibitors | 310,000 compounds, 0.63% hits; calls by dose curve; tested in A549 cells; also: nearly all actives have a fitted effect of over 35% in size
Lassa entry inh: qHTS for Inhibitors of binding or entry into cells for Lassa Virus | Lassa virus pseudotype entry inhibition, cell reporter | Potency, µM (top dose mostly 37.9 µM), for the others: at the highest dose activity change, negative = inhibition, hits mostly inhibitors | 300,000 compounds, 1.2% hits; calls by dose curve; tested in HEK293 cells; also: nearly all actives have a fitted effect of over 50% in size
HCV inhibitor: qHTS Assay for Inhibitors of Hepatitis C Virus (HCV); AID 651820, 2012; 340,000 compounds, 3.4% hits; Huh7.5.1 HCVcc-Cre infection, luciferase reporter, 44 h; Potency, µM (doses to about 41.8 µM), without a hit: at the top dose activity change, negative = inhibition, hits mostly inhibitors; active = well fitted inhibition curve with a large enough effect; inconclusive = small, poorly fitted or top-dose-only effect, or another doubt; inactive = no such curve, though single readings can be large or run the other way
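Cells (1,000/well) were plated 4 h before compound, then infected with HCVcc-Cre virus (~0.5 moi). After 44 h further culture, infection was read as luciferase luminescence following a 15 min substrate incubation at room temperature.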
The depositor's hits bear a star; i = inactive; ? = inconclusive; · = no result given; ! = not confirmed by another sample; [ ] = dose if it differs, or a comment. % is scaled to controls: 0 for no effect and ±100 for the full control effect; potency is read from the fitted curve at half-maximal effect.

SMILES	Vaccinia Venus	Marburg entry inh	Vaccinia mCherry	Lassa entry inh	HCV inhibitor
Cc1cccc(-n2ncc(C(=O)Nc3ccc4c(c3)OCO4)c2C2CCN(C(=O)OC(C)(C)C)CC2)c1	-3.9%	·	-14.8%	1.2%[46.1 µM]	·
Cn1c(N)c(C(=O)COC(=O)/C=C/c2ccc(Cl)cc2Cl)c(=O)n(C)c1=O	-13.0%	-4.5%	i	4.6%	15.0%
CC(=O)c1cccc(NC(=O)c2nc(-c3ccccc3)n(-c3ccccc3C)n2)c1	-4.0%	-1.8%[46.1 µM]	-9.9%	-3.3%[46.1 µM]	·
COc1cc2ncnc(NCCc3ccccc3)c2cc1OC	·	·	·	·	11.2µM*
COc1ccc(OC)c(N2C(=O)/C(=C/c3ccco3)C(=O)NC2=S)c1	9.3%	10µM*	1.6%	-8.1%	-26.2%
O=C(COc1ccccc1Cl)Nc1ccc2[nH]c(=O)[nH]c2c1	-17.4%	-0.5%	-22.8%	-8.1%[46.1 µM]	-21.6%
NC(=O)COC(=O)c1c2c(nc3ccccc13)CCCCC2	·	·	·	·	-29.8%
Cn1cccc/c1=N\c1cccc[n+]1C	·	·	·	·	3.55µM*
Nc1c(-c2ccc(Cl)cc2)cnn1-c1cccc(C(F)(F)F)c1	-17.2%	?	·	21.8%	-17.5%
CC(C)Cc1nc2oc3c(Cl)ncnc3c2c2c1CCC2	-3.3%	?	-4.3%	?	4.47µM*
O=C(CC1(O)C(=O)Nc2cc(Cl)cc(Cl)c21)c1ccccc1O (configuration not stated)	-12.6%	?	·	-17.5%	25.1µM*
O=C([C@@H]1C[C@@H](Sc2nc3ccccc3[nH]2)CN1Cc1c(F)cccc1F)N1CCOCC1	-13.2%	·	-3.9%	·	·
COc1ccc(-n2c(Cc3ccccc3)nnc2SCc2nc(-c3cccs3)no2)cc1	10.4%	-24.1%[46.1 µM]	9.8%	-23.2%[46.1 µM]	·
COc1cc(N)c(Cl)cc1C(=O)OCC(=O)NCC1CCCCC1	-16.5%	?	-14.2%	-29.2%[46.1 µM]	10µM*
C=C1C(=O)OC2CC(C)C3C=CC(=O)C3(C)C(O)C12 (configuration not stated)	6.31µM*	0.631µM*	?	1.26µM*	2.51µM*
C=CCC[C@H](Cc1ccc(F)cc1)C(=O)OC[C@@H](Cc1c[nH]c2ccccc12)NC(=O)[C@@H](CC=C)CC(=O)N(CCO)Cc1ccccc1	11.2µM*	·	12.6µM*	·	?
Cc1cccc(C(=O)N[C@H](C(=O)Nc2ncc(C)s2)C(C)C)c1	?	4.7%[46.1 µM]	12.6µM*	·	?
COc1cccc(CN(C)CC2CCCN(CCc3ccccc3C)C2)c1 (configuration not stated)	·	·	·	·	11.2µM*
Cc1ccccc1Cn1cc(S(=O)(=O)c2ccc(Cl)cc2)c(=O)c2cc3c(cc21)OCO3	0.5%	17.7%[46.1 µM]	-8.1%	9.8%[46.1 µM]	·
Oc1ccccc1Nc1nc(NCc2ccco2)c2ccccc2n1	·	·	·	·	12.6µM*
O=C1Cc2ccccc2Sc2ccccc21	7.1%	0.6%	·	-5.6%	-0.5%
COc1ccc(N=C2NC(=O)C(CC(=O)NCCc3ccc(OC)c(OC)c3)S2)cc1 (configuration not stated)	-13.5%	15.1%[46.1 µM]	-0.6%	?	-17.0%
Cc1nc(N2CCCCCC2)c2ccccc2n1	·	·	·	·	10µM*
CSc1ccc(/C=C/c2ccc3cccc(O)c3n2)cc1	5.2%	2.51µM*	-23.2%	?	?
COc1ccc(-c2noc(CCC(=O)N3CCN(c4ccc(C(F)(F)F)cc4)CC3)n2)cc1	-14.8%	·	-11.2%	·	-73.9%
SMILES	Vaccinia Venus	Marburg entry inh	Vaccinia mCherry	Lassa entry inh	HCV inhibitor
COC(=O)c1ccc(CN2C(=O)[C@@]3(CC(C)=CC[C@@H](COc4ccccc4)O3)c3ccccc32)cc1	·	9.2%[14.2 µM]	·	·	·
COc1ccc(OC)c2sc(NC(=O)c3ccc(Br)s3)nc12	11.2µM*	·	?	·	2.7%
CCOC(=O)c1cnc(-n2nc(C)cc2C)nc1Nc1ccc(OC)cc1	·	?	·	?	11.2µM*
CC(C)c1c(C(=O)NCC(C)(C)N2CCOCC2)cnn1-c1nccc(-c2ccccc2F)n1	-8.1%	·	-10.6%	·	·
Cc1ccc(NC(=O)c2ccc(-c3nn(C)c(=O)c4ccccc34)cc2)cc1	·	-22.9%	·	-12.2%	12.6µM*
Cc1ccc(S(=O)(=O)N(C)C[C@@H]2Oc3ccc(NC(=O)CCC(F)(F)F)cc3CC(=O)N([C@@H](C)CO)C[C@@H]2C)cc1	?	·	-8.5%	·	?
